Records with an inconclusive call do not appear. Where a call stands in place of a potency, no number is given. Active and inactive are the calls of the source. Calls follow the shape of the dose curve; as a rule, active = well fitted inhibition curve with a large enough effect; inconclusive = small, poorly fitted or top-dose-only effect; inactive = no such curve, though single readings can be large or run the other way.
Assays:
[1] = system: Zika virus NS2B-NS3 protease (unlinked complex); experiment: Primary screen GU Rhodamine qHTS for Zika virus inhibitors: Unlinked NS2B-NS3 protease assay (AID 1347159); details: Recombinant ZIKV NS2B-NS3 protease, Rhodamine110 substrate fluorescence; series mostly up to 107 µM; also: nearly all actives have a fitted effect of over 60% in size; also: potency is read from the fitted curve at half-maximal effect
How it was run: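 Compounds, tested up to 114 microM, were incubated for 15 minutes with 25 nM unlinked NS2B-NS3 protease at pH 8.0. Cleavage of 1.5 microM Rhodamine110 substrate was then followed by fluorescence for 15 minutes.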

[2] = system: Zika virus NS2B-NS3 protease (linked construct); experiment: Primary screen NINDS Rhodamine qHTS for Zika virus inhibitors (AID 1347160); details: purified NS2B-NS3 protease, Rhodamine110 substrate fluorescence; series mostly up to 33.1 µM; also: nearly all actives have a fitted effect of over 55% in size
How it was run: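 Percent inhibition, normalized to uninhibited and enzyme-free controls, is fitted to a 4-parameter Hill equation. Fluorescence change comes from a 15-min cleavage of 1.5 microM bis-peptide Rhodamine110 substrate by 25 nM linked NS2B-NS3 at room temperature.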

Structure (SMILES) | Potency [1] | Potency [2]
C=C1CCC[C@]2(C)CC[C@@](O)(C(=C)C(=O)O)C[C@@H]12 | 11.2 µM (active) | 
CC1(C)[C@@H]2CC=C(CO[C@@H]3O[C@H](CO[C@@H]4OC[C@H](O)[C@H](O)[C@H]4O)[C@@H](O)[C@H](O)[C@H]3O)[C@H]1C2 | inactive | 
C/C=C(\C)C1C(C)=CC2CCC(OS(=O)(=O)O)C(C)C2C1/C=C/C=C/C(=O)O (stereo not drawn) | 8.91 µM (active) | 
C=Cc1ccc(O[C@@H]2O[C@H](CO[C@@H]3O[C@@H](C)[C@H](O)[C@@H](O)[C@H]3O)[C@@H](O)[C@H](O)[C@H]2O)cc1 | inactive | 
CCC[C@H](N[C@@H](C)C(=O)N1[C@H](C(=O)O)C[C@@H]2CCCC[C@@H]21)C(=O)O | inactive | 
C=C(C)[C@H]1CC[C@]2(C(=O)O)CC[C@]3(C)C(CCC4[C@@]5(C)CCC(=O)C(C)(C)C5CC[C@]43C)C12 (stereo partly drawn) | 7.08 µM (active) | 
COc1ccc(CC(NC(C)=O)C(=O)O)cc1 (stereo not drawn) | 31.6 µM (active) | 
O=C(O)[C@H](Cc1ccccc1)Oc1ccc(-c2ccccc2)cc1 | 35.5 µM (active) | 
CC1=CCC[C@@H]2[C@](CCc3ccoc3)(C(=O)O)[C@H](C)CC[C@@]12C | 8.91 µM (active) | 
CC(C)=CCC/C(C)=C/CO[C@@H]1O[C@H](CO[C@@H]2OC[C@](O)(CO)[C@H]2O)[C@@H](O)[C@H](O)[C@H]1O | inactive | 
CC(C)c1ccc2c(c1)C(O)CC1C(C)(CO)CCCC21C (stereo not drawn) | inactive | 
C=C1CCC2C(C)(C)CC(=O)CC2(C)C1CCC(C)CCO (stereo not drawn) | 20 µM (active) | 
OC[C@@]1(O)CO[C@H](OC[C@H]2O[C@@H](OC(CCCCc3ccc(O)cc3)CCc3ccc(O)cc3)[C@H](O)[C@@H](O)[C@@H]2O)[C@@H]1O (stereo partly drawn) | inactive | 
Cc1ccc(C)c(NC(=O)CNS(=O)(=O)c2ccc3[nH]c(=O)oc3c2)c1 | inactive | 
CC(C)CC(=O)O[C@@H]1O[C@H](CO)[C@@H](O[C@H]2O[C@H](C)[C@@H](N[C@H]3C=C(CO)[C@@H](O[C@H]4O[C@H](CO)[C@@H](O[C@H]5O[C@H](CO)[C@@H](O[C@H]6O[C@H](CO)[C@@H](O)[C@H](O)[C@H]6O)[C@H](O)[C@H]5O)[C@H](O)[C@H]4O)[C@H](O)[C@H]3O)[C@H](O)[C@H]2O)[C@H](O)[C@H]1O | inactive | 
Cc1cc(CO)c(O)c(C(=O)CC2CC(=O)NC(=O)C2)c1 | inactive | 
COCc1c(O)c(C(=O)O)c(C)c2c1OC(=O)c1c(C)cc(O)c(CO)c1O2 | 28.2 µM (active) | 
C[C@@H]1CC2OC(=O)C3=C2C(CCC3O)[C@@]12C[C@@H](c1ccoc1)OC2=O (stereo partly drawn) | inactive | 
C=C1C2(C)CC3C4(C)OC(C5OC56C4=CC(=O)OC6(C)C)C3(C)C13C(=O)OC(C)C3(O)C2=O (stereo not drawn) | inactive | 
C[C@@]12CC3(S(=O)(=O)O)OC(O1)[C@]1(COC(=O)c4ccccc4)[C@H]3C[C@]21O[C@@H]1O[C@H](CO)[C@@H](O)[C@H](O)[C@H]1O | inactive | 
CC1=C[C@@H]2[C@H]3[C@@H]4O[C@@](C)(CC[C@H]4O)[C@H]3CC(=O)[C@]23C(=O)N[C@@H](CC(C)C)[C@@H]3[C@@H]1C | inactive | inactive
CN1CCc2cc(Cl)c(O)cc2[C@@H](c2cccc3c2OCC3)C1 | inactive | inactive
C=CC(C)(CC/C=C(\C)C(=O)OC[C@H]1O[C@@H](OC(C)(C=C)CC/C=C(\C)C(=O)O[C@H]2[C@H](O)[C@@H](O)[C@H](OC(C)(C=C)CC/C=C(\C)C(=O)O)O[C@@H]2CO)[C@H](O)[C@@H](O)[C@@H]1O)O[C@@H]1O[C@H](CO)[C@@H](O)[C@H](O)[C@H]1O (stereo partly drawn) | inactive | inactive
N#Cc1cccc(-c2c[nH]c3ncnc(N4CCOCC4)c23)c1 | inactive | inactive
